LmPK inhibitor: qHTS Assay for Inhibitors of Leishmania Mexicana Pyruvate Kinase (LmPK); Q27686; purified LmPK, Kinase-Glo ATP luminescence, 1 h; Potency, µM (titrated, usually from 57.5 µM), usual class: inhibitors; hit rate 0.37% among 290,000
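Kinase-Glo luminescence read after 1 h RT reaction of 0.1 nM LmPK with 0.5 mM PEP and 0.1 mM ADP. Activity scaled between uninhibited and enzyme-free controls.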
CHX counter: Cycloheximide Counterscreen for Small Molecule Inhibitors of Shiga Toxin; AID 2314, 2010; max response, %; cell reporter, cycloheximide protein synthesis inhibition counterscreen; hit rate 12% among 300,000; in the data active = max response mostly above about 13%, no sharp cut-off; inactive = mostly below about 14%; also: read at 38.3 µM for the half of the compounds with a filed dose
Sm TGR block: qHTS Assay for the Inhibitors of Schistosoma Mansoni Peroxiredoxins | Schistosoma mansoni thioredoxin glutathione reductase (TGR), Q962Y6 | purified TGR, DTNB reduction, TNB absorbance 405 nm | Potency, µM (top dose mostly 114 µM), hits mostly inhibitors | hit rate 3% among 360,000 | AID 485364, 2010; also: nearly all actives have a fitted effect of over 60% in size
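Kinetic colorimetric format: TGR-catalysed, NADPH-driven DTNB reduction monitored via TNB absorbance. Enzyme dispensed at 20 nM; compound exposure 15 min at room temperature before reaction start.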
Shiga inhibitor: A qHTS for Small Molecule Inhibitors of Shiga Toxin; Vero cells, Shiga toxin protein synthesis inhibition reporter; inhibition, % at 38.7 µM; hit rate 9.2% among 290,000; in the data active = inhibition mostly above about 28%, no sharp cut-off; inactive = mostly below about 43%
Giardia FBPA inh-1: qHTS Assay for Inhibitors of Fructose-1,6-bisphosphate Aldolase from Giardia Lamblia. purified Giardia FBPA. Potency, µM (titrated, usually from 59.6 µM), actives largely listed as inhibitors. A8B2U2. hit rate 0.71% among 290,000; also: nearly all actives have a fitted effect of over 55% in size
Target sequence (A8B2U2 whole entry, looked up): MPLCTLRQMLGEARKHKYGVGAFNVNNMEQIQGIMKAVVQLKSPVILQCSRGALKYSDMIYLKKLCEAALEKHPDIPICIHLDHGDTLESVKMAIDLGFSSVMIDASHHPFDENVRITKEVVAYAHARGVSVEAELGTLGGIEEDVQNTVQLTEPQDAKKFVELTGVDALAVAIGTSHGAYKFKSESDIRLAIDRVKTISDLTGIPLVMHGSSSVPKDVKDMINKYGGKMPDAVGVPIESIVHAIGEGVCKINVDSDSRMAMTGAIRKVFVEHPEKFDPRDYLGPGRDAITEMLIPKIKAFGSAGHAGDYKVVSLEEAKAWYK
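40 nM FBPA preincubated 10 min at RT with compound (up to 57.5 uM final), then substrate plus GAPDH/TPI/NAD/arsenate coupling and diaphorase/resazurin added. Fluorescence read after 20 min at RT, 525/598 nm.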
TbPYK inhibitor: qHTS of Trypanosoma Brucei Inhibitors. pyruvate kinase (Trypanosoma brucei), Q57TT1. TbPYK enzyme, Kinase-Glo Plus ATP luminescence, 45 min. Potency, µM (top dose mostly 76.8 µM), most hits filed as inhibitors. hit rate 0.12% among 410,000; also: nearly all actives have a fitted effect of over 50% in size
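Readout: single end-point luminescence (Kinase-Glo Plus, 10 min). Reaction conditions were TbPYK/substrate plus 130 uM ADP, 45 min at RT, pH 7.2 TEA buffer. No-enzyme wells served as controls, and data were normalized before concentration-response fitting.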
Giardia growth: qHTS Assay for Inhibitors of Fructose-1,6-bisphosphate Aldolase from Giardia Lamblia: Giardia lamblia growth inhibition. shares compounds with Giardia FBPA inh-1. Giardia lamblia trophozoite growth inhibition. Potency, µM (doses to about 57.5 µM), most hits filed as inhibitors. hit rate 5% among 1,500. AID 2785, 2010;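 also: trophozoites exposed to compound for 48 h at 37 °C; nearly all actives have a fitted effect of over 70% in size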
Mammal cell tox: qHTS Assay for Inhibitors of Fructose-1,6-bisphosphate Aldolase from Giardia Lamblia: Mammalian cellular toxicity; shares compounds with Giardia FBPA inh-1; mammalian cell viability counter-screen, qHTS; Potency, µM (highest dose often 57.5 µM), most hits filed as inhibitors; hit rate 4% among 1,500;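 also: Chinese hamster ovary cells used as mammalian cytotoxicity surrogate; viability measured as cellular ATP by luminescence; compound exposure lasted 48 h before reading; nearly all actives have a fitted effect of over 60% in size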
Giardia FBPA inh-2: qHTS Assay for Inhibitors of Fructose-1,6-bisphosphate Aldolase from Giardia Lamblia: Primary screen confirmation; shares compounds with Giardia FBPA inh-1; purified Giardia aldolase enzyme activity, qHTS; Potency, µM (top dose mostly 57.5 µM), most hits filed as inhibitors; hit rate 5% among 1,500; also: nearly all actives have a fitted effect of over 45% in size
Rabbit aldolase: qHTS Assay for Inhibitors of Fructose-1,6-bisphosphate Aldolase from Giardia Lamblia: Rabbit FBPA Selectivity; hit rate 4% among 1,500; Rabbit muscle FBPA enzyme inhibition, selectivity counter-screen; Potency, µM (highest dose often 57.5 µM), most hits filed as inhibitors; AID 2794, 2010; shares compounds with Giardia FBPA inh-1; also: nearly all actives have a fitted effect of over 60% in size
GAPDH coupling: qHTS Assay for Inhibitors of Fructose-1,6-bisphosphate Aldolase from Giardia Lamblia: Coupling assay counterscreen confirmation; GAPDH coupling enzyme counterscreen, biochemical, qHTS; hit rate 6% among 1,500; Potency, µM (titrated, usually from 57.5 µM), actives largely listed as inhibitors; shares compounds with Giardia FBPA inh-1; also: nearly all actives have a fitted effect of over 55% in size
Large screens that a line does not name were inactive (follow-up assays come after a bar, where shown); [ ] = remark or other dose. This is one part of a sample in which hits are shown more often than they occur. Unless noted, calls follow the shape of the dose curve; as a rule, active = well fitted curve in the direction sought with a large enough effect; inconclusive = small, poorly fitted or top-dose-only effect, or another doubt; inactive = no such curve, though single readings can be large; an effect the other way counts as inactive or inconclusive.

O=C(NC(=S)NNC(=O)c1ccccc1O)c1ccccc1	Shiga inhibitor 55, Giardia FBPA inh-1 inconclusive | Giardia growth inconclusive | Mammal cell tox inactive | Giardia FBPA inh-2 inactive | Rabbit aldolase inactive | GAPDH coupling inactive
CCOC(=O)c1c(NC(=O)/C=C/c2ccc(OCC)cc2)sc2c1CCCC2	none (no result: LmPK inhibitor, CHX counter, Shiga inhibitor, Giardia FBPA inh-1)
Cc1c(CNC2CCCCCC2)c(C(=O)O)c(C)n1Cc1cccc(Cl)c1	none (no result: LmPK inhibitor, CHX counter, Shiga inhibitor, Giardia FBPA inh-1)
O=C(N/N=C/C=C/c1ccco1)c1cnccn1	Sm TGR block 10µM, Giardia FBPA inh-1 20µM | Giardia growth inactive[10.4 µM] | Mammal cell tox inactive | Giardia FBPA inh-2 inconclusive | Rabbit aldolase inactive | GAPDH coupling inconclusive
CCNC(=O)OCC(CC)NC(=O)OCC(C)C (stereo not drawn)	none
COc1ccc(CCn2c(NN)nc3c2c(=O)[nH]c(=O)n3C)cc1	Sm TGR block inconclusive, Giardia FBPA inh-1 5µM | Giardia growth inactive[10.4 µM] | Mammal cell tox inactive | Giardia FBPA inh-2 31.6µM | Rabbit aldolase inconclusive | GAPDH coupling 25.1µM
COCCNC(=S)N1CCN(c2nc(-c3ccc(Cl)cc3)cs2)CC1	none
CC(/C=N/n1c(-c2cc(C)[nH]n2)n[nH]c1=S)=C\c1ccco1	Sm TGR block 12.6µM, Giardia FBPA inh-1 2.51µM, TbPYK inhibitor inconclusive | Giardia growth inactive | Mammal cell tox inactive | Giardia FBPA inh-2 inconclusive | Rabbit aldolase inactive | GAPDH coupling inactive
CCCN1CCN(CCNC(=O)Nc2ccccc2OCC)CC1	none (no result: LmPK inhibitor, CHX counter, Shiga inhibitor, Giardia FBPA inh-1)
Cc1cc(C=C2C(=O)N(C)C(=S)N(C)C2=O)c(C)n1-c1cccnc1	Sm TGR block inconclusive, Giardia FBPA inh-1 3.15µM, TbPYK inhibitor inconclusive | Giardia growth inactive | Mammal cell tox inactive | Giardia FBPA inh-2 inactive | Rabbit aldolase inactive | GAPDH coupling inactive
O=C(CSc1cccc[n+]1[O-])N1CCCCCC1	none
CCOc1ccc(N=Nc2ccc(O)c3ncccc23)cc1	none | Giardia growth inactive | Mammal cell tox inactive | Giardia FBPA inh-2 inconclusive | Rabbit aldolase inactive | GAPDH coupling inactive
Cc1ccc(C)c(OCCOCCN2CC(C)OC(C)C2)c1C (stereo not drawn)	Giardia FBPA inh-1 18µM | Giardia growth inactive[10.4 µM] | Mammal cell tox inactive | Giardia FBPA inh-2 inactive | Rabbit aldolase inactive | GAPDH coupling inactive
Nc1ccc2oc(-c3cccc4ccccc34)nc2c1	none
CCOc1ccc(CN(C)CC(=O)Nc2cccc(S(=O)(=O)N(C)c3ccccc3)c2)cc1	Giardia FBPA inh-1 20µM | Giardia growth inconclusive | Mammal cell tox inactive | Giardia FBPA inh-2 inactive | Rabbit aldolase inactive | GAPDH coupling inactive
CCCCC1=CC2=C(OC(C)=O)C(=O)C(C)(OC(=O)c3ccco3)C(=O)C2=CO1 (stereo not drawn)	none (no result: LmPK inhibitor, CHX counter, Sm TGR block, Shiga inhibitor, TbPYK inhibitor)
COc1cccc(/C=N/n2c(-c3cc(C)[nH]n3)n[nH]c2=S)c1O	Giardia FBPA inh-1 5.61µM, TbPYK inhibitor inconclusive | Giardia growth inconclusive | Mammal cell tox inactive | Giardia FBPA inh-2 inactive | Rabbit aldolase inconclusive | GAPDH coupling inactive
